# SARS PLpro yeast: blocks SARS-CoV papain-like protease in a yeast assay; S. cerevisiae expressing SARS-CoV PLpro, growth rescue; 330,000 compounds, 0.19% hits; Potency, µM (series often up to 32.9 µM), without a hit: top-dose activity, positive = growth rescue, usual class: activators; calls by dose curve; note: 0% is about no effect; nearly all actives have a fitted effect of over 55% in size
# Pf growth 48h: inhibits P. falciparum growth in the first generation, 48 h | P. falciparum luciferase growth in erythrocytes, 48 h | Potency, µM (doses to about 28.7 µM), inactives show at the highest dose activity change, negative = inhibition, actives largely listed as inhibitors | 310,000 compounds, 5.9% hits; note: % is set by controls: 0 for no effect and ±100 for the full control effect
#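 A one-generation exposure of luciferase-tagged malaria parasites in RPMI 1640/Albumax erythrocyte culture, 37 C and 5% CO2. Inhibition is inferred from decreased luminescence after adding detection reagent.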
# NS1 inh: influenza NS1 inhibition. Potency, µM (top dose mostly 46.1 µM), inactives show top-dose activity, positive = more growth. 270,000 compounds, 0.4% hits; calls by dose curve; note: actives are rising curves; nearly all actives have a fitted effect of over 50% in size
#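 A cell-based growth assay was used: compounds that relieve NS1-induced slow growth of budding yeast raise OD600. Assay medium was yeast nitrogen base with ammonium sulphate and -URA supplement, pH 6.0, with 2% galactose.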
# AMA1 RON2 block: disrupts binding of P. falciparum AMA1 to RON2; 360,000 compounds, 0.2% hits; AID 720542; Potency, µM (series often up to 58.2 µM), for the others: at the top dose activity change, negative = inhibition, actives largely listed as inhibitors; AlphaScreen AMA1-biotinylated RON2 peptide binding;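 note: 0% = vehicle wells and -100% = peptide control; nearly all actives have a fitted effect of over 45% in size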
#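 AMA1 (3D7) with his tag at 25 nM final met compounds first, then biotinylated RON2 peptide at 25 nM; detection used donor plus acceptor beads, 10 µg/mL apiece, read by AlphaScreen after 30 min at room temperature.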
# HCV inh: HCV inhibition. Huh7.5.1 HCVcc-Cre infection, luciferase reporter, 44 h. 340,000 compounds, 3.4% hits. AID 651820. Potency, µM (top dose mostly 41.8 µM), inactives show at the highest dose activity change, negative = inhibition, usual class: inhibitors; note: % is set by controls: 0 for no effect and ±100 for the full control effect
#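 Infectious HCV cell culture screen: compound-treated cells (1,000/well, pre-plated 4 h) are infected with HCVcc-Cre at roughly 0.5 moi and grown 44 h. Infection is quantified by luciferase signal after 15 min substrate incubation at room temperature.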
# Pf growth 96h: inhibits malaria parasite growth, 96 h. 320,000 compounds, 6.9% hits. P. falciparum luciferase reporter growth, 96 h. Potency, µM (top dose mostly 28.7 µM), inactives show at the highest dose activity change, negative = inhibition, usual class: inhibitors; note: % is set by controls: 0 for no effect and ±100 for the full control effect
#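 96 h incubation, 37 C, 5% CO2, of luciferase-reporter P. falciparum-infected RBCs (2% hematocrit, 0.05% parasitemia final) with test compounds; endpoint luminescence.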
# * = called active by the depositor; ? = inconclusive; / = no result given; [ ] = another dose, or the depositor's remark. Compounds with a hit are over-represented: about 12% of the library has one in this group of screens. Unless noted, calls come from the whole dose curve; as a rule, active = well fitted curve in the direction sought with a large enough effect; inconclusive = small, poorly fitted or top-dose-only effect, or another doubt; inactive = no such curve, though single readings can be large; an effect the other way counts as inactive or inconclusive. Potency is the fitted concentration of half-maximal effect.
SMILES,SARS PLpro yeast,Pf growth 48h,NS1 inh,AMA1 RON2 block,HCV inh,Pf growth 96h
Cc1cc(C)cc(NC(=O)C2CCN(S(=O)(=O)c3ccc4c(c3)NC(=O)C(C)S4)CC2)c1 (stereo not given),-3.5%,?,11.5%,-10.9%,5.1%,?
CCc1cccc(OCC2Cn3c(nc4c3c(=O)n(C)c(=O)n4C)O2)c1 (stereo not given),5.5%,15.7%,12.4%,-3.9%,?,?
COc1ccc(N2C(=O)C(CC(N)=O)N(NC(=O)CCc3ccccc3)C2=O)cc1 (stereo not given),0.9%,8.6%[5.75 µM],/,20.2%,-11.9%,?
Cc1ccc(S(=O)(=O)NCCNC(=O)c2cc(OCC(F)(F)F)ccc2OCC(F)(F)F)cc1,5.0%,?,14.7%,2.4%,-2.7%,?
Cc1cc(C)c2cc(CN(CCO)C(=O)Nc3ccc(Cl)cc3)c(=O)[nH]c2c1,-0.9%,9.28µM*,-54.8%,4.9%,-24.2%,?
CCCNc1nc2nc3ccccn3c(=O)c2cc1C(=O)NCCN1CCOCC1,0.7%,14.7µM*,7.7%,14.3%,-10.0%,10.8%
O=S(Cc1ccccc1)Cc1ccccc1,/,/,/,-2.4%,-17.3%,/
CCNc1sc(C(=O)c2cccs2)c(N)c1-c1nc2ccccc2s1,-6.0%,?,-9.5%,27.5%,5.01µM*,?
C=CCN1C(=O)NC(c2ccc(OC)cc2)(C(F)(F)F)S/C1=C(\C#N)c1nnc(N2CCOCC2)n1-c1ccccc1 (stereo not given),-5.1%,-1.5%,-8.3%,53.1%,30.2%,?
COc1ccccc1-c1nn(-c2ccccc2)cc1C(=O)N1CCN(C(=O)c2ccco2)CC1,1.2%,?,/,-4.7%,-0.7%,-28.5%
CCNC(=O)c1cc2c(=O)n3cccc(C)c3nc2n(CCc2ccccc2)c1=N,0.8%,1.65µM*,7.8%,-11.8%,?,/
Clc1ccc2ncc(-c3nnnn3-c3ccccc3)c(-c3ccccc3)c2c1,-11.5%,?,8.3%,-12.6%,2.82µM*,?
COC(=O)C1=C(N)N(c2ccccc2C(F)(F)F)C2=C(C(=O)CCC2)C1c1ccc2c(c1)OCO2 (stereo not given),-2.9%,3.7µM*,12.1%,0.8%,?,7.38µM*
CC(=O)Oc1ccc(C(=O)[C@H]2[C@H]3C(=O)N(c4ccccc4)C(=O)[C@H]3[C@@H]3C=CC=NN32)cc1,-8.7%,2.6%,?,-7.0%,12.2%,12.0%
Cc1ccc(S(=O)(=O)N2CCOCC2)cc1C(=O)O,7.1%,7.3%,-8.3%,-7.8%,14.8%,/
Cc1nc(N=C(N)N)nc2ccccc12,-1.3%,?,/,-6.7%,14.1µM*,5.6%
O=C(Nc1cccc(C(F)(F)F)c1)c1cccnc1N1CCN(c2ccccc2)CC1,-34.0%,0.0%,16.8%,29.9µM*,?,/
CC(C)CNC(=O)c1cc(S(=O)(=O)N2CCOCC2)ccc1N1CCCC1,-2.0%,?,-0.6%,4.9%,3.3%,?
Cn1c(=O)c([N+](=O)[O-])c(N2CCSCC2)c2ccccc21,0.1%,-10.2%,0.8%,-1.3%,?,?
COC(=O)Nc1ccc(S(=O)(=O)N2c3ccccc3CCC2C)cc1 (stereo not given),-3.4%,14.7µM*,-38.0%,4.5%,-21.5%,65.4%
Oc1cccc(/C=N/N(Cc2ccccc2)c2ccccc2)c1,-0.3%,6.57µM*,/,?,?,?
O=C1/C(=C\c2cccc(O)c2)SC(=S)N1Cc1ccccc1,-2.3%,?,-6.5%,-14.8%,-13.5%,-67.8%
Cc1ccc(C(=O)N(CCN(C)C)CC2CCCN(Cc3ccccc3F)C2)cc1C (stereo not given),1.7%,?,-13.1%,2.6%,11.2µM*,30.2%
CC(=O)N1CCN(C(=O)c2c(-c3ccccc3)noc2C)CC1,-3.3%,-10.5%,/,2.5%,-8.6%,7.1%
Fc1ccc(NC(=S)Nc2cc(-c3ccccc3)[nH]n2)cc1Cl,-3.1%,10.4µM*,1.2%,15.6%,?,25.1%
SMILES,SARS PLpro yeast,Pf growth 48h,NS1 inh,AMA1 RON2 block,HCV inh,Pf growth 96h
Cn1c(Cn2c(=O)sc3ccccc32)nnc1SCC(=O)Nc1ccc(Cl)cc1,?,1.8%,?,3.4%,6.1%,10.4µM*
COc1cccc(CNC(=S)Nc2cc(C)ccc2C)c1,0.5%,?,-4.6%,-2.1%,-7.5%,-7.1%[5.75 µM]
COc1ccc(-[n+]2c(-c3ccccc3)cc(-c3ccc(C)cc3)cc2-c2ccccc2)cc1,-20.4%,0.928µM*,-85.0%,?,?,145.1%
COc1cccc(CCc2nnc(CCC(=O)NCCC3CCCCO3)o2)c1 (stereo not given),1.5%,6.5%,11.1%,-1.9%,6.1%,-15.2%
CN(C)CC1CCC/C(=C\c2ccc(OC(=O)c3ccc(Cl)cc3)cc2)C1=O (stereo not given),/,/,/,-3.6%,11.2µM*,/
COc1ccc(-n2nc(C(=O)c3cccs3)cc(-c3nc4ccccc4[nH]3)c2=N)cc1,-9.0%,3.29µM*,7.7%,50.8%,11.2µM*,?
O=C(CN1CCCC1)N1CCCc2ccccc21,0.9%,-9.4%,4.7%,-10.1%,-0.6%,18.5µM*
COC(CNS(=O)(=O)c1ccc(Cl)cc1)c1ccccc1 (stereo not given),24.0%,-11.8%,14.0%,-7.6%,7.2%,13.1µM*
O=C(Cn1ncc2c3ccccc3n(Cc3ccccc3)c2c1=O)NCCCN1CCCC1=O,-0.1%,?,4.1%,-2.1%,-2.6%,?
N#Cc1ccccc1Sc1ccccc1C(=O)OCC(N)=O,1.2%,4.6%,/,2.3%,8.9%,23.4%
O=C(CS(=O)(=O)c1ccccc1)Nc1ccc(N2CCOCC2)cc1,-2.9%,19.8%,3.7%,-7.4%,17.0%,31.4%
CC(=O)Nc1nc2ccccc2n1Cc1ccc(Cl)cc1,-0.9%,2.94µM*,-36.5%,88.0%,-17.5%,?
CN(C)S(=O)(=O)c1cccc(NC(=O)CNc2cccc(S(=O)(=O)N3CCCCC3)c2)c1,/,/,/,-8.8%,/,/
COc1ccc(N2CCN(S(=O)(=O)c3cc(C)ccc3OC)CC2)cc1,-0.2%,-12.1%,0.4%,-20.3%,2.82µM*,-2.7%
Oc1cccc2c(NC(=S)Nc3ccc(OC(F)F)cc3)cccc12,-9.6%,2.3%,19.9%,18.2%,-15.5%,?
COC(=O)c1cn(NC(=O)c2ccncc2)c(=O)c2ccccc12,-1.4%,11.1%,-8.7%,1.8%,16.1%,5.86µM*
COc1ccc(NC(=O)CSc2nn3c(=O)c(C)nnc3s2)cc1,-2.2%,?,26.6%,85.8%,2.6%,11.7µM*
CC(C)c1ccc(NC(=O)c2cccnc2)cc1,-3.7%,125.4%,-10.2%,-1.0%,4.4%,7.38µM*
COC(=O)C1=C(C)Nc2nc3ccccc3n2C1c1cc(OC)c(OC)c(OC)c1 (stereo not given),0.3%,1.85µM*,2.6%,-10.4%,-18.0%,?

# Bioassay records from PubChem.
